# Measurements reported in ChEMBL document CHEMBL1961873, “Compounds: GSK PKIS; Assays: Nanosyn kinase panel” (2012).
# Assays:
# [1] = target: T1, 3-phosphoinositide-dependent protein kinase 1 (Homo sapiens) (UniProt O15530); conditions: at 0.1 µM;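 also: values are mean inhibition of PDK1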
# T1 sequence (whole entry): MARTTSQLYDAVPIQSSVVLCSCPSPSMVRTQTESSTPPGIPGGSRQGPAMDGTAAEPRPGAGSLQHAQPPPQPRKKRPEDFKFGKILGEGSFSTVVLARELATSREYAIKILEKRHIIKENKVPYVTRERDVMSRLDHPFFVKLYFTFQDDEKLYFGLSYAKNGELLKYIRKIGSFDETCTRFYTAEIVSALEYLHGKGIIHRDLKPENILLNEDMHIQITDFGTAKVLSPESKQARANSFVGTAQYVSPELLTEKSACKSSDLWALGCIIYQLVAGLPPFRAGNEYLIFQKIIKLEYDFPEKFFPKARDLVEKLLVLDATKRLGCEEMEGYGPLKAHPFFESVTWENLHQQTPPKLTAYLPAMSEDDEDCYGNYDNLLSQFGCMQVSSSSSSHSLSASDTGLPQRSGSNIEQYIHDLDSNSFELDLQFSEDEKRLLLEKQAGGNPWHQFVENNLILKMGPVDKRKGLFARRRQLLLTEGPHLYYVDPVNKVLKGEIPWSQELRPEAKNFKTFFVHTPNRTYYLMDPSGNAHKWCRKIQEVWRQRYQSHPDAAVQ
# [2] = target: cAMP-dependent protein kinase catalytic subunit alpha (Homo sapiens) (UniProt P17612); conditions: at 0.1 µM
# [3] = target: cAMP-dependent protein kinase catalytic subunit alpha (Homo sapiens) (UniProt P17612); conditions: at 1 µM
# [4] = target: Protein kinase C alpha type (Homo sapiens) (UniProt P17252); conditions: at 0.1 µM
# [5] = target: Protein kinase C alpha type (Homo sapiens) (UniProt P17252); conditions: at 1 µM
# [6] = target: Protein kinase C beta type (Homo sapiens) (UniProt P05771); conditions: at 0.1 µM
# [7] = target: Protein kinase C beta type (Homo sapiens) (UniProt P05771); conditions: at 1 µM
# [8] = target: Protein kinase C eta type (Homo sapiens) (UniProt P24723); conditions: at 0.1 µM
# [9] = target: Protein kinase C eta type (Homo sapiens) (UniProt P24723); conditions: at 1 µM
# [10] = target: Protein kinase C gamma type (Homo sapiens) (UniProt P05129); conditions: at 0.1 µM
# [11] = target: Protein kinase C gamma type (Homo sapiens) (UniProt P05129); conditions: at 1 µM
# [12] = target: T2, Protein kinase C iota type (Homo sapiens) (UniProt P41743); conditions: at 0.1 µM
# T2 sequence (whole entry): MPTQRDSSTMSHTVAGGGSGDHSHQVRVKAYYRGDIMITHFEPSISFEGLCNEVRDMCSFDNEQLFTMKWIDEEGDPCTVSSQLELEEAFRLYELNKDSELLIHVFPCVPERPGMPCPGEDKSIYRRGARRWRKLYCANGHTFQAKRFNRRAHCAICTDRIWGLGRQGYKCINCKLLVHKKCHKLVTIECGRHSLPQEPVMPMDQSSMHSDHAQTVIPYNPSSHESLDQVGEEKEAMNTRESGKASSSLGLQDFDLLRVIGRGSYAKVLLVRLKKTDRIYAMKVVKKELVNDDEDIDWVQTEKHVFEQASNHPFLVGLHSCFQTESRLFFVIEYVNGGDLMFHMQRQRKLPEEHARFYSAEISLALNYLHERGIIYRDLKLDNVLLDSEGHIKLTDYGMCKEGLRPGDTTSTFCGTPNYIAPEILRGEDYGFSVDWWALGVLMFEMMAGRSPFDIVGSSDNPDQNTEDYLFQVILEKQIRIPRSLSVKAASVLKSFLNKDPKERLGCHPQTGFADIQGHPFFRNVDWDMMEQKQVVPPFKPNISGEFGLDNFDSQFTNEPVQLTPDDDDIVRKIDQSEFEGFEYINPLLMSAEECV
# [13] = target: T2, Protein kinase C iota type (Homo sapiens); conditions: at 1 µM
# [14] = target: Protein kinase C theta type (Homo sapiens) (UniProt Q04759); conditions: at 0.1 µM
# [15] = target: Protein kinase C theta type (Homo sapiens) (UniProt Q04759); conditions: at 1 µM
# [16] = target: Protein kinase C beta type (Homo sapiens) (UniProt P05771); conditions: at 0.1 µM; remark: listed apart in the source
# [17] = target: Protein kinase C beta type (Homo sapiens) (UniProt P05771); conditions: at 1 µM; remark: listed apart in the source
# [18] = target: T3, Serine/threonine-protein kinase D1 (Homo sapiens) (UniProt Q15139); conditions: at 0.1 µM
# T3 sequence (whole entry): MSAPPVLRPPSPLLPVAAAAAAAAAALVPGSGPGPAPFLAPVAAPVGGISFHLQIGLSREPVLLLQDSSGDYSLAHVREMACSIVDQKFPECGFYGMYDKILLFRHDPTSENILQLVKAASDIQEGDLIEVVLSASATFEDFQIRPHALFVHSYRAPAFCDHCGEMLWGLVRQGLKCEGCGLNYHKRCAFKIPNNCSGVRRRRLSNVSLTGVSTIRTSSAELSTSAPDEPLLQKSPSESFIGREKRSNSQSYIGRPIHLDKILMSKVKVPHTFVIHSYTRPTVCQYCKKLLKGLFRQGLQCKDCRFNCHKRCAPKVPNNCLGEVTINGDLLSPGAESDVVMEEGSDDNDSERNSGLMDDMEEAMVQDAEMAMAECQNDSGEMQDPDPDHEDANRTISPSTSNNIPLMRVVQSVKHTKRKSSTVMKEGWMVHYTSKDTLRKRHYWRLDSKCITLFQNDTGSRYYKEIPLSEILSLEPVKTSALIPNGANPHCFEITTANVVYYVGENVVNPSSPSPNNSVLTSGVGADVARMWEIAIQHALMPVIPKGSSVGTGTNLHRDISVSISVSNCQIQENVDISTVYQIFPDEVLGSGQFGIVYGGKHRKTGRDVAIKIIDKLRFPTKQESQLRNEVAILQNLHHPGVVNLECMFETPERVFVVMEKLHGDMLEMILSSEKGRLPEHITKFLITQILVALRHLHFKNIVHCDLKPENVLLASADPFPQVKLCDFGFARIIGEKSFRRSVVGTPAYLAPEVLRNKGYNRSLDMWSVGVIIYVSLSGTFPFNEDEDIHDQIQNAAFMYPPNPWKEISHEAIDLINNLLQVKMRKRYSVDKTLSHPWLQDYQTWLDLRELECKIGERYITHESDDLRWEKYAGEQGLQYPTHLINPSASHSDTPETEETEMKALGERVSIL
# [19] = target: T3, Serine/threonine-protein kinase D1 (Homo sapiens); conditions: at 1 µM
# [20] = target: T4, Serine/threonine-protein kinase D2 (Homo sapiens) (UniProt Q9BZL6); conditions: at 0.1 µM;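 also: reported percent inhibition values are means, part of the GSK PKIS kinase panel screen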
# T4 sequence (whole entry): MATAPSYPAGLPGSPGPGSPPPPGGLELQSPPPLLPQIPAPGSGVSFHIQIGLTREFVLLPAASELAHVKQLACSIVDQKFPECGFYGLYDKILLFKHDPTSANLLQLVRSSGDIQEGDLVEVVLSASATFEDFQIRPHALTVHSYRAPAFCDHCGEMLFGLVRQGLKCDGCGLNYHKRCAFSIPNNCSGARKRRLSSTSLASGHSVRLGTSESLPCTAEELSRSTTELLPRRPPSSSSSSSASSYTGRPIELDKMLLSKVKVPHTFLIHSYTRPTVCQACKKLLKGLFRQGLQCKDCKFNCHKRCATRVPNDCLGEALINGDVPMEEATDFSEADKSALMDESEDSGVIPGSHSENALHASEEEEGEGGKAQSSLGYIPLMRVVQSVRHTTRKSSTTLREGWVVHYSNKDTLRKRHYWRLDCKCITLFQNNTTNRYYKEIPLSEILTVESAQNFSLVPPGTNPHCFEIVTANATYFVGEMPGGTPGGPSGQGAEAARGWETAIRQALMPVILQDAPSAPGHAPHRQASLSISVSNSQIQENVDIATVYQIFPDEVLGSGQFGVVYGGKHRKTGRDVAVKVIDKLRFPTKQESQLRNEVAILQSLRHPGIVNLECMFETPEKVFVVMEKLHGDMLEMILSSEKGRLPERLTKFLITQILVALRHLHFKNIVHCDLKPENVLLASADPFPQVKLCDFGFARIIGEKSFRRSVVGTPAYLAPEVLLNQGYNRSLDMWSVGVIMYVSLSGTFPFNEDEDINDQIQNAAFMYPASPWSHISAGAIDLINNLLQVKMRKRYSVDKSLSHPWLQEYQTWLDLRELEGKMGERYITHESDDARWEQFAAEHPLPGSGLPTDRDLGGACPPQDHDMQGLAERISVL
# Chain of Protein kinase C theta type (Homo sapiens) (Q04759 whole entry, looked up): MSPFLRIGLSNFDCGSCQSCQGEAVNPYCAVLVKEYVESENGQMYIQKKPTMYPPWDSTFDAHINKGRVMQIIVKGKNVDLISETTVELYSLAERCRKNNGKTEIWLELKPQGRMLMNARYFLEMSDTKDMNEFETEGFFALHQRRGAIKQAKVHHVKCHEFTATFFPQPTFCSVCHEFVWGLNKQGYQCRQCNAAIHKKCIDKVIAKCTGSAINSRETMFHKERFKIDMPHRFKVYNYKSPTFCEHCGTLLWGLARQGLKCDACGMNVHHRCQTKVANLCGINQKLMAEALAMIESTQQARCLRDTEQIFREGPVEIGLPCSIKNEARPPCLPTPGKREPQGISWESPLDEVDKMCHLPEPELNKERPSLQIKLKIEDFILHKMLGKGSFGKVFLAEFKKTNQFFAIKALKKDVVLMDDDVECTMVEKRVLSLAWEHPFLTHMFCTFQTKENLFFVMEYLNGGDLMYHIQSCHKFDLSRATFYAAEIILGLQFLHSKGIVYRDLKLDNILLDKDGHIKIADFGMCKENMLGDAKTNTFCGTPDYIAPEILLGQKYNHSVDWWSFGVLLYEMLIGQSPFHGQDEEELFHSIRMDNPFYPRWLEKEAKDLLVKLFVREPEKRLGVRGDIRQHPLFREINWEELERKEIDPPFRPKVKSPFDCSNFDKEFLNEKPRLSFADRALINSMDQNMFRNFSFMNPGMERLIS
# Chain of Protein kinase C beta type (Homo sapiens) (P05771 2-671 limits assumed): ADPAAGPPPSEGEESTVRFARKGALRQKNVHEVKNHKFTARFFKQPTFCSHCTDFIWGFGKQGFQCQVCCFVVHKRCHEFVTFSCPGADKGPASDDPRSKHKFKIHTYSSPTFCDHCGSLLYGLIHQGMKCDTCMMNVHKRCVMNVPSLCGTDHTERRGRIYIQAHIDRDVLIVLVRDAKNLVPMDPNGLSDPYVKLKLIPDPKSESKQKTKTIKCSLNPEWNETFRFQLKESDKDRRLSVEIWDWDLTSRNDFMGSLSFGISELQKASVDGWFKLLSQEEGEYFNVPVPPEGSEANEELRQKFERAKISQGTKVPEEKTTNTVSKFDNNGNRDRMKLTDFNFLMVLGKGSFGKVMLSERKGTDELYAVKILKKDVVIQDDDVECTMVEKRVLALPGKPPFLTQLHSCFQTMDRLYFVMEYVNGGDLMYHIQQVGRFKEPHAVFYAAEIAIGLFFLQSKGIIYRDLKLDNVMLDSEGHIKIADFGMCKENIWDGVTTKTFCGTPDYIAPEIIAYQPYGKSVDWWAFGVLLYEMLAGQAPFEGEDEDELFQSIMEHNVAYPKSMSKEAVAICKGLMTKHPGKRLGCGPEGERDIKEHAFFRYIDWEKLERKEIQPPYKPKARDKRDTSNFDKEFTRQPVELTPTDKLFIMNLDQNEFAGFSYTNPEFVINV
# Chain of Protein kinase C eta type (Homo sapiens) (P24723 whole entry): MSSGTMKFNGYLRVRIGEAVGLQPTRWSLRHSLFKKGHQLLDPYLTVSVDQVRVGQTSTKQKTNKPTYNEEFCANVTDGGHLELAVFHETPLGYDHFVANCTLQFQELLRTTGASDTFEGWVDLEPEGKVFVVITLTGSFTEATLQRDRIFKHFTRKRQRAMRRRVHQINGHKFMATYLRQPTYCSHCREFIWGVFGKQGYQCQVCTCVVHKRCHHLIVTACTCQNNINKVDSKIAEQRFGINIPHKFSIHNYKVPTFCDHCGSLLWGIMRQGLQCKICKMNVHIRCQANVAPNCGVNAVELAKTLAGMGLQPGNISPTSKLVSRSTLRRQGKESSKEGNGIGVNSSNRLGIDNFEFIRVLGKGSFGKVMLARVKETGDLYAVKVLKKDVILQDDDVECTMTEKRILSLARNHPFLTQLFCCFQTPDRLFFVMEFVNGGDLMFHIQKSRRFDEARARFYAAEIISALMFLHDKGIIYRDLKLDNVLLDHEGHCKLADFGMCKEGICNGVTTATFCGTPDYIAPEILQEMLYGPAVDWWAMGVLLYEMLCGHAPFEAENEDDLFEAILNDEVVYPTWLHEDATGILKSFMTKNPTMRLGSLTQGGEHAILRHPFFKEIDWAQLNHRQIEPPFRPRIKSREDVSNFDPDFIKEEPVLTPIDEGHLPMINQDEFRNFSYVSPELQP
SMILES,inhibition [1],inhibition [2],inhibition [3],inhibition [4],inhibition [5],inhibition [6],inhibition [7],inhibition [8],inhibition [9],inhibition [10],inhibition [11],inhibition [12],inhibition [13],inhibition [14],inhibition [15],inhibition [16],inhibition [17],inhibition [18],inhibition [19],inhibition [20]
CC1=C(C(=O)Nc2cc(Cl)c3[nH]ncc3c2)C(c2ccc(C(F)(F)F)cc2)CC(=O)N1 (stereo not given),1.84%,21.8%,71%,0.91%,1.52%,0.15%,2.02%,5.7%,39.1%,3.92%,3.46%,1.43%,1.11%,5.67%,28.3%,1.98%,2.19%,2.79%,6.51%,3.43%
CCN1CCC(CC(=O)Nc2n[nH]c3nnc(-c4cccc(F)c4F)cc23)CC1,1.89%,1.6%,3.23%,0.66%,1.58%,2.14%,0.03%,1.63%,3.3%,3.44%,1.09%,0.63%,1.36%,0.68%,1.31%,0.16%,0.85%,0.72%,1.85%,2.45%
Cc1cccc2c1NC(=O)/C2=N\Nc1ccc(S(N)(=O)=O)cc1,2.44%,1.54%,2.59%,0.55%,5.16%,0.49%,-1.37%,4.66%,3.34%,-3%,-2.77%,1.18%,2.53%,0.85%,0.4%,2.86%,0.46%,2.89%,4.31%,2.72%
NS(=O)(=O)c1ccc(N/N=C2\C(=O)Nc3ccc4ncccc4c32)cc1,20.8%,1.4%,3.13%,0.41%,3.78%,-0.44%,-0.03%,2.36%,3.07%,0.51%,11.8%,-0.86%,1.52%,2.1%,11.8%,1.28%,3.78%,12.6%,62.2%,9.02%
COC(=O)Nc1nc2ccc(S(=O)(=O)c3ccc(NC(=O)Nc4cc(C(F)(F)F)ccc4F)cc3)cc2[nH]1,1.73%,1.93%,1.3%,0.42%,-0.51%,0.31%,0.32%,0.95%,2.18%,0.47%,1.8%,0.65%,1.49%,0.7%,-0.17%,0.33%,0.07%,2.33%,5.18%,2.66%
COc1ccc(CNC(=O)c2ccc(-c3cc(-c4nnc(C)o4)ccc3C)cc2)cc1,1.94%,3.14%,3.15%,0.19%,0.76%,6.66%,9.43%,-0.12%,4.73%,3.1%,2.05%,2.77%,0.76%,2.86%,5.52%,2.73%,3.61%,2.89%,-0.42%,0.8%
COc1cccc(-n2ncc3c(N/N=C/c4ccc(F)cc4)ncnc32)c1,0.01%,1.66%,3.69%,0.47%,1.43%,1.01%,0.97%,3.28%,2.58%,0.86%,2.6%,1.87%,1.45%,2.53%,4.19%,2.56%,0.22%,3.64%,4.89%,3.35%
COc1cc(/C=N/Nc2ncnc3[nH]ncc23)ccc1O,2.95%,1.43%,5.96%,0.03%,3.59%,-0.06%,4.56%,0.97%,7.35%,2.16%,8.27%,2.83%,2.53%,2.3%,4.29%,0.58%,4.16%,2.99%,4.19%,2.81%
CNC(=O)c1cccc(C#Cc2cncnc2Nc2ccc(OCc3cccc(F)c3)c(Cl)c2)c1,1%,1.13%,0.28%,-0.17%,0.64%,0.07%,1.77%,1.23%,-0.12%,0.99%,-1.09%,0.26%,-0.26%,0.09%,1.85%,-3.35%,-0.69%,0.59%,-0.61%,-0.57%
O=S(=O)(CCNCc1ccc(-c2ccc3ncnc(Nc4ccc(OCc5cccc(F)c5)c(Cl)c4)c3c2)o1)c1ccccc1,0.78%,2.48%,6.82%,1.39%,2.12%,0.95%,2.13%,4.07%,3.1%,1.93%,6.38%,4.15%,4.31%,2.33%,2.85%,2.03%,2.6%,5.17%,7.32%,5.52%
CCn1c(-c2nonc2N)nc2ccccc21,2.81%,3.16%,18.5%,0.44%,5.52%,12.7%,46.5%,20.8%,67.6%,3.92%,4.67%,1.65%,6.6%,1.58%,6.38%,0.96%,7.2%,2.23%,5.47%,2.41%
c1cc(-c2cnn3nc(N4CCOCC4)ccc23)nc(NC2CC2)n1,4.31%,1.21%,1.42%,1.17%,6.27%,-0.45%,-0.77%,2.39%,2.99%,6.1%,1.85%,1.79%,3.89%,1.39%,1.61%,0.87%,1.89%,3.97%,39.6%,6.38%
Nc1ncc(-c2cccc(S(N)(=O)=O)c2)c2scc(-c3ccc(F)c(Cl)c3)c12,1.01%,3.02%,3.59%,-0.67%,2.74%,-0.08%,0.9%,4.76%,6.59%,-0.92%,2.77%,1.76%,2.27%,1.73%,2.11%,0.92%,1.52%,6.59%,35%,8.43%
